High-throughput results deposited in PubChem BioAssay by National Center for Advancing Translational Sciences (NCATS).
An excerpt weighted towards active compounds, which were near 19% of everything screened.
DT40 TDP1 CPT: DT40-hTDP1 cell growth loss with CPT; chicken DT40 Tdp1-/-;hTDP1 cells + 20 nM CPT, ATP luminescence, 48 h; Potency, µM (titrated, usually from 46.2 µM), without a hit: at the top dose activity change, negative = growth inhibition, usual class: inhibitors; 420,000 tested, 12% active; AID 686979; further: potency means the concentration at half of the fitted maximal effect; on the % scale 0 is the no-effect control and ±100 the full control effect; nearly all actives have a fitted effect of over 55% in size
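Chicken DT40 Tdp1-/- cells complemented with human TDP1, 400 cells/well, exposed to compounds plus 20 nM camptothecin for at least 48 h at 37 C; viability read as ATP content by CellTiter-Glo luminescence.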
HepG2 tox: kills HepG2 cells in TGF-b inhibitor counter-screen | HepG2 CAGA-GFP viability, ATP luminescence, 18 h | Potency, µM (titrated, usually from 46.1 µM), without a hit: at the highest dose activity change, negative = cytotoxicity, usual class: cytotoxic | 410,000 tested, 0.76% active; further: potency means the concentration at half of the fitted maximal effect
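CellTiter-Glo luminescence gave cytotoxicity after 18 hours at 37 degrees C. The cells were HepG2 CAGA-GFP in 1% FBS DMEM, stimulated with 500 pg/mL TGF-beta after compound addition. %Activity was normalised to no-cell wells (complete cell-killing) and DMSO (no toxicity), and curves were fitted and classified.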
ASM inhibitor: inhibitors of human secretory acid sphingomyelinase | P17405 | placental ASM, HMU-PC fluorogenic substrate, 60 min | Potency, µM (titrated, usually from 57.5 µM), for the others: at the highest dose activity change, negative = inhibition, usual class: inhibitors | 340,000 tested, 0.006% active | AID 504937; further: potency means the concentration at half of the fitted maximal effect
Target sequence (P17405 47-631 limits assumed): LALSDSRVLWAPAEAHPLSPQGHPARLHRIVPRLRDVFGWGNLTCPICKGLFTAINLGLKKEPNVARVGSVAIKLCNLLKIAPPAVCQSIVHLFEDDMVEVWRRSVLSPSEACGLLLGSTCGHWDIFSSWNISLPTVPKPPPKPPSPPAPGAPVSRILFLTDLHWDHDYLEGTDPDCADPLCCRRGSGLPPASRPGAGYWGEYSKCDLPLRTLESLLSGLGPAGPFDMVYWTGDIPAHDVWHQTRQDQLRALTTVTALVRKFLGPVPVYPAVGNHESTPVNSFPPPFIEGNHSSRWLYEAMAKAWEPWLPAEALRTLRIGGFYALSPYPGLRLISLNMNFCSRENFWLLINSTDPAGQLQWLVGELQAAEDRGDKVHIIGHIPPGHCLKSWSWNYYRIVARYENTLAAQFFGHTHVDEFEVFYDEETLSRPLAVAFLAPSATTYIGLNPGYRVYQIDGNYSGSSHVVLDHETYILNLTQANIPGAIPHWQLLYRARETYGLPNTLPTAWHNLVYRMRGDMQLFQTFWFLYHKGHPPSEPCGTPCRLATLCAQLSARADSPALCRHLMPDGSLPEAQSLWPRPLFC
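Fluorogenic HMU-PC substrate (9 uM final) is turned over by placental ASM in 60 min at 37 C after a 10 min compound preincubation. Reaction ended by alkaline stop (pH 10), with fluorescence read at 386/447 nm.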
TGFb inhibitor: blocks TGF-b signaling; HepG2 CAGA-GFP TGF-b/SMAD3 reporter, GFP fluorescence, 18 h; TGF-beta stimulated, 500 pg/mL final; Potency, µM (doses to about 46.1 µM), without a hit: at the highest dose activity, negative = inhibition, actives largely listed as inhibitors; 410,000 tested, 1.2% active; AID 588855; further: potency means the concentration at half of the fitted maximal effect; on the % scale 0 is the no-effect control and ±100 the full control effect; nearly all actives have a fitted effect of over 65% in size
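Read-out: total well GFP (ex488/em500-530) summed from mean per-cell fluorescence. Cells: HEPG2 CAGA-GFP, 1% FBS DMEM, 18 h at 37 degrees C with 500 pg/mL final TGF-beta. Unstimulated wells served as the full-inhibition control; stimulated DMSO wells = 0%.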
DT40 TDP1 no CPT: qHTS for Inhibitors of human tyrosyl-DNA phosphodiesterase 1 (TDP1): qHTS in cells in absence of CPT. 420,000 tested, 15% active. DT40 Tdp1-/- hTDP1 cells, no CPT, ATP luminescence, 48 h. Potency, µM (highest dose often 46.2 µM), without a hit: at the highest dose activity change, negative = growth inhibition, usual class: inhibitors; further: potency means the concentration at half of the fitted maximal effect; on the % scale 0 is the no-effect control and ±100 the full control effect; nearly all actives have a fitted effect of over 55% in size
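Luminescent ATP content (CellTiter-Glo) served as the growth readout. Knockout chicken DT40 cells expressing human TDP1 were exposed to compounds without camptothecin for a minimum 48 hr at 37 °C.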
IL1B secr inh: inhibitors of inflammasome signaling (IL-1 beta secretion). AID 743279. 360,000 tested, 4.7% active. activity change, % at 57.5 µM. THP-1 LPS/ATP IL-1B secretion, AlphaLISA, 16 h; hits give low values; in the data active means activity change below about -50%; inconclusive means mostly about -30% to -49%; further: on the % scale 0 is the no-effect control and ±100 the full control effect
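THP-1 cells pretreated 1 hr with compounds (up to 57.5 uM final), then stimulated with LPS (250 ng/mL final) plus ATP (1.25 mM final); secreted IL-1B measured by AlphaLISA after 16 hr, decreased signal indicating inhibition.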
* hit, by the source's call; i = inactive; ? = inconclusive; nt = not tested or not shown. Unless noted, the call rests on the fitted dose curve; in most records, active means well fitted curve in the direction sought with a large enough effect; inconclusive means small, poorly fitted or top-dose-only effect, or another doubt; inactive means no such curve, though single readings can be large; an effect the other way counts as inactive or inconclusive.

SMILES | DT40 TDP1 CPT | HepG2 tox | ASM inhibitor | TGFb inhibitor | DT40 TDP1 no CPT | IL1B secr inh
O=C(Nc1noc2ccccc12)c1c(F)cccc1F | ? | -36% | nt | nt | -18% | nt
COC(=O)c1ccccc1NC(=O)CCCS(=O)(=O)c1nc(-c2ccccc2OC)cc(C(F)(F)F)n1 | 0% | -16% | nt | -10% | -21% | nt
Cc1noc2nc(C(=O)O)nc(N3CCCCC3)c12 | ? | -2% | nt | 6% | ? | nt
CC(C)[C@@H](C(=O)NC1CCN(Cc2ccccc2)CC1)N1C(=O)N2CCc3c([nH]c4ccccc34)[C@@]2(C)C1=O | 18µM* | -16% | -9% | ? | 13µM* | ?
c1ccc(Cn2ccc(-c3cnc(-c4ccccc4)s3)n2)cc1 | ? | -19% | 42% | ? | 18µM* | -7
COc1cccc(-n2nc(C#N)c(Cl)cc2=O)c1 | 2.3µM* | 18µM* | -1% | 6.3µM* | 2.9µM* | -101*
N#CC1(c2ccccc2)CCC(NCCc2ccccc2)CC1 (stereo not given) | ? | -43% | -1% | -28% | 18µM* | ?
COc1cccc(C2=CC(=O)CC(C)(C)C2=O)c1 | -7% | 3% | nt | 3% | -18% | 15
CCC(=O)c1ccc(N2CCN(C(=O)c3ccccc3F)CC2)c(F)c1 | 10µM* | -6% | -2% | -25% | 21µM* | 0
S=C(NCc1ccccn1)NN=Cc1ccccn1 | 0.15µM* | -12% | 2% | -20% | 0.15µM* | 94
COc1ccc(C2(c3ccc(OC)cc3)NC(=O)N(CC(=O)N(C)C)C2=O)cc1 | 0% | 0% | 0% | 2% | -9% | 17
Cn1nccc1C(=O)N(CCN1CCCCC1)CC1CCCN(C2CCCC2)C1 (stereo not given) | 2% | 0% | 10% | -12% | -5% | i
O=C(NNC(=O)c1ccc(NC(=O)c2ccccc2)cc1)c1ccc(F)cc1 | 30% | 0% | 0% | 5% | 11% | 1
COc1ccc(OC)c(NC(=O)c2cc3c(=O)oc4ccccc4c3s2)c1 | -3% | 4% | nt | -12% | -6% | nt
COC(=O)[C@@H]1CCCN1C(=O)c1c(OC)cc(=O)n2c1CCN(Cc1ccc3c(c1)OCCO3)CC2 | -5% | nt | nt | nt | -1% | nt
O=C1N/C(=C\c2ccccc2)c2ccccc21 | 21µM* | -30% | -2% | -4% | 23µM* | 34
CCOC(=O)COc1cccc2c(=O)n(CC(N)=O)ccc12 | -10% | -5% | 6% | -9% | 29% | -58*
COc1ccc(NC(=O)CN(C)CC(=O)N2CCCCCC2)cc1 | -1% | 4% | 1% | -4% | -6% | 10
Brc1ccc(OCc2ccccc2)c(CNCC2CCCO2)c1 (stereo not given) | ? | -46% | 3% | -11% | 18µM* | -18
COc1cc(OC)c2cc(C(=O)N[C@H](C(=O)N3CCC[C@H]3C(=O)O)C(C)C)n(C)c2c1 | 9% | -2% | 1% | 3% | -1% | -11
O=C(NC1CCCC1)c1ccc(CSc2nc3cccnc3n2Cc2ccc(F)cc2)cc1 | -1% | 1% | nt | 9% | -15% | nt
Cc1cc(=O)[nH]c(Nc2cccc(C(F)(F)F)c2)n1 | ? | -52% | -3% | ? | 23µM* | 33
Cc1cccc(NC(=O)CSc2nc3ccccc3nc2N2CCCCC2)c1C | 23µM* | -16% | nt | 14% | 12µM* | nt
CC(C)(C)OC(=O)N1CCCC(C(=O)Nc2cccc(C(=O)NC3CC3)c2)C1 (stereo not given) | -6% | 5% | 1% | ? | -8% | -17
COc1ccc(CCC(=O)N2CCN(S(=O)(=O)c3ccc(OC(F)(F)F)cc3)CC2)cc1 | -19% | 0% | -2% | -4% | 0% | -7
SMILES | DT40 TDP1 CPT | HepG2 tox | ASM inhibitor | TGFb inhibitor | DT40 TDP1 no CPT | IL1B secr inh
CCO[C@H]1OC(C(=O)Nc2ccccc2)=C[C@@H](c2ccc(Br)cc2)[C@@H]1CCCO | 16µM* | -4% | ? | ? | 18µM* | 0
CC(C)C[C@H]1CN=C(Nc2ccccc2)N1CCC1CCCC1 | ? | -3% | 0% | 11% | 23µM* | -24
O=C1c2ccccc2C(=O)c2c([N+](=O)[O-])ccc(O)c21 | -16% | 1% | 1% | 0% | 21µM* | -28
COc1ccc(-c2nc(NC(=O)c3c(C)noc3C)sc2C)cc1 | 10µM* | -14% | -11% | 0% | 21µM* | 1
CC(C)(C)N(Cc1ccccc1)C(=O)c1cc2ccccc2o1 | ? | -26% | -5% | ? | 12µM* | 5
CN(C)c1ccc(/C=C/c2ccc3cc(N(C)C)ccc3n2)cc1 | 13µM* | -44% | nt | -7% | ? | nt
Cc1ccc2cc(NC(=O)c3ccc(C(C)(C)C)cc3)ccc2n1 | ? | 2% | -9% | 0% | ? | -101*
Cc1ccc(CNC(=O)c2cnn(-c3cccc(C)c3)c2C2CCN(C(=O)OC(C)(C)C)CC2)cc1 | 16µM* | -44% | nt | ? | 23µM* | nt
CCOC(=O)C1=C[C@@H](C(C)(C)C)N(S(=O)(=O)c2ccc(C)cc2)[C@H]1c1ccc(C)cc1 | 13µM* | -30% | nt | ? | 12µM* | 51
Cc1ccc(C(=O)Nc2nnc(-c3ccco3)o2)cc1 | 23µM* | -21% | 8% | 0% | 23µM* | -4
COc1cc(C(c2c(C)[nH][nH]c2=O)c2c(C)[nH][nH]c2=O)ccc1OC(C)C | 12% | 0% | 5% | -16% | -23% | -70*
CC1CC=CC2C1C(=O)N(Cc1ccccc1)C2c1ccc2ccccc2c1-c1ccc(N(C)C)cc1 (stereo not given) | nt | -9% | nt | -9% | nt | nt
CCOc1ccc(C(C(=O)NCC2CCCO2)N(C(=O)c2snc(C(N)=O)c2N)c2ccc(F)cc2)cc1 (stereo not given) | 18µM* | -4% | i | 1% | ? | ?
CN1CCN(C2=Cc3ccccc3Sc3cc(F)c(Cl)cc32)CC1 | ? | -117% | -10% | ? | 29µM* | -62*
Cc1ccc(S(=O)(=O)N2C[C@@H]3[C@H]4CC[C@H](C4)[C@@H]3[C@@H](C)[C@@H]2c2ccco2)cc1 | ? | -12% | -7% | -21% | ? | 70
Cc1cccc(N(C)S(=O)(=O)c2nnc(NC(=O)C(C)(C)C)s2)c1 | ? | -13% | nt | -44% | ? | nt
CC1Oc2ccccc2C=C1/C=N/NC(=O)c1ccccc1 (stereo not given) | 9.2µM* | 1% | 295% | 22% | 26µM* | -1
O=C(CNc1ccc(Br)cc1)c1ccccc1 | ? | -27% | -2% | 26% | 0% | -23
